PubChem BioAssay (Tox21)
Inconclusive results are not listed. A number with no mark means an inactive call. Active and inactive are the calls of the source. The call rests on the fitted dose curve; in most records, active means well fitted activation curve with a large enough effect in the repeat runs; inconclusive means weak or mixed curves; inactive means no such curve, though single readings can be large or run the other way.

target: Aryl hydrocarbon receptor (Homo sapiens) (UniProt P35869); assay: qHTS assay to identify small molecule that activate the aryl hydrocarbon receptor (AhR) signaling pathway (AID 743085); conditions: HepG2 AhR-luc (HG2L7.5c1), luciferase, 24 h; series mostly up to 70.3 µM; activation: at the top concentration; further: nearly all actives have a fitted effect of over 15% in size;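 on activation: HG2L7.5c1 human HepG2 liver cells with stably integrated DRE-driven firefly reporter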
Excerpt: U.S. Tox21 Program National Center for Advancing Translational Sciences [NCATS] NIH Chemical Genomics Center [NCGC] U.S. Environmental Protection Agency [EPA] National Institutes of Environmental Health Sciences [NIEHS] National Toxicology Program [NTP] U.S. Food and Drug Administration [FDA] Tox21 Assay overview: The Aryl hydrocarbon Receptor (AhR), a member of the family of basic helix-loop-helix transcription factors, is crucial to adaptive responses to environmental changes. AhR mediates cellular responses to environmental pollutants such as aromatic hydrocarbons through induction of phase I and II enzymes but also interacts with other nuclear receptor signaling pathways. A cell based HepG2-AhR-luc assay (HG2L7.5c1 cell line, developed by Dr. Michael S. Denison, University of California at Davis, was used to assess the activation of AhR. HepG2 (human hepatocellular carcinoma) cells were stably transfected with an Ah receptor-responsive firefly luciferase reporter gene plasmid containing 20 dioxin responsive elements and luciferase reporter gene. Increased luciferase activity can be used to identify the compounds that induce AhR activation.
Tox21 Assay Protocol Summary: 4000 cells in 5 uL/well were dispensed into white wall/solid bottom 1536-well plates using a Multidrop Combi (Thermo Fisher Scientific Inc., Waltham, MA) dispenser. After the assay plates were incubated at 37C for 5 h, 23 nL of compound or DMSO vehicle was transferred to the assay plates by a pintool station (Kalypsys, San Diego, CA). The plates were incubated at 37C for 24 hr. After 1 ul/well of CellTiter-Fluor reagent (Promega, Madison, WI) was added into the assay plates using a Flying Reagent Dispenser (FRD) (Aurora Discovery, CA), the assay plates were incubated at 37C for 30 min. The fluorescence intensity in the plates was measured using a ViewLux plate reader (PerkinElmer, Shelton, CT), followed by the addition of 4 uL of ONE-Glo Luciferase Assay reagent (Promega) using an FRD (Aurora Discovery). After the assay plates were incubated at room temperature for 30 min, luminescence intensity was measured using a ViewLux plate reader (Perkin Elmer).
On the % scale 0 is the no-effect control and ±100 the full control effect; potency means the concentration at half of the fitted maximal effect.

Sequence of Aryl hydrocarbon receptor (Homo sapiens) (P35869 whole entry, looked up): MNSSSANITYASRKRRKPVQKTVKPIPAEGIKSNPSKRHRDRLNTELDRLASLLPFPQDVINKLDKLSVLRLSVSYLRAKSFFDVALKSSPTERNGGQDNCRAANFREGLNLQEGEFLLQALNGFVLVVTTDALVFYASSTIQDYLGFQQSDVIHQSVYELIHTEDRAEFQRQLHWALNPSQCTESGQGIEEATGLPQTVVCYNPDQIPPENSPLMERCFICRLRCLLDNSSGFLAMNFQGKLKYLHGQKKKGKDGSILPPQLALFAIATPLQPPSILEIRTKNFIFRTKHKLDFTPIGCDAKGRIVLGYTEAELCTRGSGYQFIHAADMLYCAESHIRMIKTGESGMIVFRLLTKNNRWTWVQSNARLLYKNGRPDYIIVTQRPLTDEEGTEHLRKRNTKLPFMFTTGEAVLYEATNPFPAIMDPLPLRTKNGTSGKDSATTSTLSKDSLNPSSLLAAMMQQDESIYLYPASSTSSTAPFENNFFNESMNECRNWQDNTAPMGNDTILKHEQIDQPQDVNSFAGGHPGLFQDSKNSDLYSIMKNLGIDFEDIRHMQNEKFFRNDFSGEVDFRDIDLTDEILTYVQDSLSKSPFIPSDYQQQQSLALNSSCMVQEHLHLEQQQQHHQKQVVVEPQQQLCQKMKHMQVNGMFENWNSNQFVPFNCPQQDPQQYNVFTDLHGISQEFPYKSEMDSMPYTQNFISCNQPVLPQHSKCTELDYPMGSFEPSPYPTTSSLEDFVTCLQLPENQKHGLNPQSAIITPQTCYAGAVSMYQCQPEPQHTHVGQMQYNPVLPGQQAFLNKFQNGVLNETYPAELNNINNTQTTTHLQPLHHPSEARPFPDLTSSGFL

SMILES	activation	Potency
CC(C)Nc1ccccc1	-2.11%	–
CCCCSCCCC	0.695%	–
CCC/C=C(\C=O)CC	1.42%	–
CC/C(C)=N\O[Si](C)(O/N=C(\C)CC)O/N=C(\C)CC	–	24.7 µM (active)
OC[C@@H](O)C(O)[C@@H](O)CO (stereo not given in full)	-2.57% [at 95 µM]	–
CC1=C(C(=O)O)N2C(=O)[C@@H](NC(=O)[C@H](N)C3=CCC=CC3)[C@H]2SC1	2.47%	–
O=[N+]([O-])c1c(Cl)cc(Cl)cc1Cl	-0.203%	–
O/N=C/C=N/O	-0.0324%	–
N#Cc1cscn1	-1.14%	–
Cc1ccc(N)cc1S(=O)(=O)O	4.97%	–
C=CC(=O)OCC1CCCO1 (stereo not given)	-0.819%	–
CC(=O)C(C)O (stereo not given)	-1.06%	–
Cn1c(=O)c2[nH]c(Br)nc2n(C)c1=O	1.19%	–
C[Si]1(C)O[Si](C)(C)O[Si](C)(C)O[Si](C)(C)O[Si](C)(C)O1	-1.58%	–
OCC1CCC(CO)CC1 (stereo not given)	-0.271% [at 95 µM]	–
O=C(O)CSCC(=O)NC1CCSC1=O (stereo not given)	0.434%	–
NCc1ccc(S(N)(=O)=O)cc1	-0.304% [at 32.5 µM]	–
Cc1ncc([N+](=O)[O-])n1CC(C)O (stereo not given)	-1.67%	–
CCCCC1CCC(O)CC1 (stereo not given)	6.05%	–
CCCSSCCC	-1.05%	–

SMILES	activation	Potency
OC1OCCOC1O (stereo not given)	0.253%	–
N[C@@H](Cc1ccc(O)cc1)C(=O)O	-0.492%	–
NCCOCCN	0%	–
CC1(C)O[C@H]2CC(=O)OC[C@]23[C@H]2CC[C@@]4(C)[C@H](c5ccoc5)OC(=O)[C@H]5O[C@]54[C@]2(C)C(=O)C[C@@H]13	0.453%	–
Cn1c(=O)c2c(ncn2CCO)n(C)c1=O	9.36%	–
COc1ccc(CCO)cc1	0.403%	–
CC(C)COC(=O)c1ccccc1	-1.22%	–
C=C(C)[C@@H]1CC=C(C)C(=O)C1	-0.562%	–
CC(C)C1OCCN1CCOC(=O)NCCCCCCNC(=O)OCCN1CCOC1C(C)C (stereo not given)	-0.425%	–
COC(=O)CCCCC(=O)O	1.14%	–
CC(=O)O[Si](C)(OC(C)=O)OC(C)=O	-0.276% [at 95 µM]	–
CC(O)CC(C)O (stereo not given)	-0.166%	–
CCO	0.533% [at 95 µM]	–
CCCCCC/C=C/C(=O)OC	-0.144%	–
CCOCCOCC	-1.32% [at 95 µM]	–
CCCCCCCCCCCCCCCCCC#N	-0.126% [at 95 µM]	–
COc1ccc2c(c1)c1c3n2CCN(C)C3=NCC1	–	13.3 µM (active)
C=CCCCCCCCCC(=O)OCCCC	0.576%	–
CSc1cnccn1	1.52%	–
CC(C)(C)NC[C@H](O)COc1cccc2c1CCCC2=O	-0.21% [at 32.5 µM]	–
